High-throughput results deposited in PubChem BioAssay by National Center for Advancing Translational Sciences (NCATS).
The list is not random: actives were taken first. Their share in the collection is about 2.1%.
aSyn rescue: alpha-synuclein toxicity inhibition in yeast; Potency, µM (top dose mostly 46.1 µM), most hits filed as activators; Yeast expressing alpha-synuclein, growth rescue, BacTiter-Glo, 24 h; actives 0.14% (n = 370,000); note: nearly all actives have a fitted effect of over 65% in size
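Galactose-induced alpha-syn yeast (OD600=0.02, raffinose-pregrown) + pinned cpd, 24 hr, 30 deg C; growth by BacTiter-Glo luminescence. Growth restoration scores as activation.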
FUS suppressor: rescues growth of FUS-expressing yeast; S. cerevisiae FUS-expressing, growth rescue, OD600, 24 h; Potency, µM (series often up to 76.6 µM), actives largely listed as activators; actives 0.24% (n = 390,000); AID 1347120; note: nearly all actives have a fitted effect of over 55% in size
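FUS-expressing yeast, raffinose-pregrown, induced in 2% galactose minimal medium at OD 0.005; compounds in a dilution series, 24hr at 30C. Growth restoration read as absorbance at 600 nm. CP55940 positive control, DMSO negative.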
Abeta rescue: restores growth of yeast expressing A-beta42 peptide. yeast expressing A-beta42, growth rescue, OD600, 48 h; response scale: 0% DMSO, 100% iron-clioquinol control. AID 1347071. actives 0.063% (n = 410,000). Potency, µM (highest dose often 46.1 µM), hits mostly activators; note: nearly all actives have a fitted effect of over 55% in size
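Yeast growth medium received pinned compounds, then yeast cells expressing toxic A-beta were added; plates incubated at 30 C for 48 hr. Growth read as absorbance at 600 nm, normalized to DMSO and equimolar FeCl3 plus clioquinol controls.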
TDP43 rescue: TDP-43 toxicity inhibition in yeast; TDP-43 expressing yeast growth rescue, BacTiter-Glo, 24 h; actives 1.8% (n = 410,000); Potency, µM (titrated, usually from 46.1 µM), actives largely listed as activators; note: nearly all actives have a fitted effect of over 50% in size
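Readout is BacTiter-Glo luminescence of cell growth, so inhibitors register as activators. TDP-43-expressing yeast at OD600=0.02 in galactose medium, after raffinose pregrowth to mid-log, were incubated with compound for 24 hr at 30 deg C.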
Of the large screens only hits and unclear results are named; the others gave an inactive call; ! = a repeat was not active. Calls come from the whole dose curve; as a rule, active = well fitted curve in the direction sought with a large enough effect; inconclusive = small, poorly fitted or top-dose-only effect, or another doubt; inactive = no such curve, though single readings can be large; an effect the other way counts as inactive or inconclusive.

O=C(CN1C(=O)CCc2cc(S(=O)(=O)N3CCCCC3)ccc21)NCc1ccc(Cl)cc1	none (no result: aSyn rescue)
CCOC(=O)CCS(=O)(=O)c1nc(-c2ccccc2)cc(C(F)(F)F)n1	TDP43 rescue 16µM (no result: FUS suppressor)
Cc1ccc(NS(=O)(=O)c2ccc3[nH]c4c(c3c2)CCCCCC4)cc1C	FUS suppressor inconclusive
C=CCc1cccc(/C=N/NC(=O)c2ccccc2OC)c1O	TDP43 rescue 16µM
COc1ccc(C(C)=O)cc1CC1(C)C(=O)Nc2ccc(OC(F)(F)F)cc21 (stereo not given)	FUS suppressor inconclusive
CC(Oc1cccc(Br)c1)C(=O)NNC(=O)c1ccccn1 (stereo not given)	aSyn rescue inconclusive, Abeta rescue inconclusive, TDP43 rescue 25µM
Cc1cc(Cl)n2c(nc3ccccc32)c1C#N	TDP43 rescue 3.2µM
CN(c1ccccc1)c1nc(-n2ccnc2)nc(-n2ccnc2)n1	TDP43 rescue inconclusive
CC(=O)NC(Cc1ccc(O)cc1)C(=O)NCC(N)C(=O)c1ccccc1 (stereo not given)	none (no result: FUS suppressor, Abeta rescue, TDP43 rescue)
O=S(=O)(NCc1c(Cl)cccc1Oc1ccccc1)c1ccc(F)cc1	TDP43 rescue 17.8µM
CC(=NCc1cccc(Cl)c1)c1nc(-c2ccco2)oc1O	TDP43 rescue 11.2µM
COc1ccc(-c2cc(C(F)(F)F)nc(-n3cc(Cl)cn3)n2)cc1	FUS suppressor inconclusive, TDP43 rescue 11µM
CCC(CC)C(=O)Nc1nnc2n1CCS2	aSyn rescue inconclusive
COC(=O)C1=C(C)N(Cc2ccccc2)C(=S)N[C@H]1c1cccc(F)c1	aSyn rescue inconclusive, FUS suppressor inconclusive, TDP43 rescue 11.2µM
Cc1ccc(C2CCN(C(=O)Nc3ccccc3)C2)cc1 (stereo not given)	TDP43 rescue 10µM
CCCCOc1ccc(C2c3c(oc4ccccc4c3=O)C(=O)N2c2nc(C)c(C(=O)OCC)s2)cc1OC (stereo not given)	TDP43 rescue inconclusive (no result: aSyn rescue)
COc1ccc(-c2cc(C(F)(F)F)nc(S(C)(=O)=O)n2)cc1	TDP43 rescue 13µM
COc1ccc(NC(=O)C2=C(C)C(=O)OC23CCC(C)CC3)c(OC)c1 (stereo not given)	TDP43 rescue 20µM
COc1ccccc1/C=N/NC(=O)c1ccccc1Cl	none
Cc1ccc(-c2onc(C)c2C)cc1S(=O)(=O)NC1CCC(C)CC1 (stereo not given)	none (no result: aSyn rescue)
O=C(/C=C/c1ccc(Br)cc1)c1ccc(NC(=O)c2ccco2)cc1	none
CCS(=O)(=O)c1ncc(Cl)c(C(=O)Nc2ccccc2OC)n1	none (no result: TDP43 rescue)
CCN(CC)C(=O)c1sc2c(c1C)c(=O)n(-c1ccc(OC)cc1OC)c(=O)n2CC(=O)c1ccc(Cl)cc1	FUS suppressor 20µM (no result: aSyn rescue)
CC[C@@]1(c2ccccc2OC)ON(c2ccccc2C(F)(F)F)C1=O	TDP43 rescue 18µM
CCOc1ccc(NC(=O)c2oc3ccccc3c2NC(=O)C(C)(C)C)cc1	none (no result: aSyn rescue)
CC(C)=CCC[C@](C)(O[C@@H]1O[C@H](CO[C@@H]2OC[C@H](O[C@@H]3OC[C@@H](O)[C@H](O)[C@H]3O)[C@H](O)[C@H]2O)[C@@H](O)[C@H](O)[C@H]1O)C1CC[C@]2(C)C1[C@H](O)CC1[C@@]3(C)CC[C@H](O)C(C)(C)C3[C@@H](O)C[C@]12C (stereo not given in full)	none
C=CCn1c(N)c(C(=O)Nc2cccc(C)c2)c2nc3ccccc3nc21	TDP43 rescue 25µM
O=C(CSc1ncnc2ccccc12)NCC(=O)c1ccccc1	Abeta rescue inconclusive, TDP43 rescue 13µM
N#Cc1ccc(NC(=O)OC2CC3CC2[C@H]2CCCCN2[C@H]3Cc2ccccc2)cc1 (stereo not given in full)	none (no result: aSyn rescue, Abeta rescue, TDP43 rescue)
CCOC(=O)/C(C#N)=C/c1c(OCC)n(CC)c2ccccc12	TDP43 rescue 13µM (no result: FUS suppressor)
Cc1ccc(S(=O)(=O)Nc2ccc3c(c2)C(=O)N([C@H](C)CO)C[C@H](C)[C@H](CN(C)C(=O)Nc2cccc4ccccc24)OCCCC[C@@H](C)O3)cc1	FUS suppressor 13µM, TDP43 rescue inconclusive
COc1cc(C(=O)OCc2cc(=O)n3nc(C4CCCCC4)sc3n2)cc(OC)c1OC	none (no result: aSyn rescue)
C=Cc1ccc(CN2C(=O)N(c3cccc(Cl)c3)S(=O)(=O)c3ccccc32)cc1	none (no result: aSyn rescue)
Cc1cccc(N2CC(C(=O)Nc3nnc(SCC(=O)N4CCOCC4)s3)CC2=O)c1 (stereo not given)	FUS suppressor 18µM
CCC(=O)N(CC)c1nc(-c2ccc(OC)cc2)cs1	TDP43 rescue 5µM
CCOc1ccc(NC(=O)C2=C(C)C(=O)OC23CCC(C)CC3)cc1 (stereo not given)	Abeta rescue inconclusive, TDP43 rescue 20µM
Cc1ccc(C)c(NC(=O)Cn2cc(S(=O)(=O)Cc3cccc(Cl)c3)c3ccccc32)c1	none (no result: aSyn rescue)
CC(C)CNC(=O)OCc1cn(Cc2cccc(C(F)(F)F)c2)nn1	none (no result: aSyn rescue, Abeta rescue, TDP43 rescue)
CCN(CC)c1nc(N)c2c(N)n(-c3ccccc3C)c(=S)c(C#N)c2c1C#N	FUS suppressor 28µM
Cc1c(C(=O)OCC2CCCCC2)[nH]c2c1C(=O)CC(c1ccccc1Cl)C2 (stereo not given)	none (no result: aSyn rescue)
O=C(/C=C/c1ccc2c(c1)OCO2)c1ccc(O)cc1O	TDP43 rescue 8.91µM
C(=C\c1ccnc2ccccc12)/c1ccc(N2CCOCC2)cc1	none (no result: FUS suppressor, Abeta rescue, TDP43 rescue)
CC(c1ccccc1)n1cc2c(c1-c1ccccc1Br)c(=O)n(C)c(=O)n2C (stereo not given)	FUS suppressor inconclusive, TDP43 rescue 14µM (no result: aSyn rescue)
O/N=C(/C[n+]1csc2ccccc21)c1ccccc1	none (no result: FUS suppressor, Abeta rescue, TDP43 rescue)
Cc1cc(C)cc(N(CC(=O)NC2CCC(C)CC2)S(=O)(=O)c2ccc(Br)s2)c1 (stereo not given)	none (no result: aSyn rescue, Abeta rescue, TDP43 rescue)
c1ccc(-c2ccc(OCCOCCn3cncn3)cc2)cc1	TDP43 rescue 14µM
Cc1ccc(S(=O)(=O)N(C)CC(=O)O/N=C(\N)c2cccnc2)cc1	none (no result: FUS suppressor)
Nc1nc(-c2ccccc2)c(-c2ccccc2)s1	none
O=C(CCCOc1ccc(Cl)cc1Cl)N/N=C/c1ccccc1	none (no result: FUS suppressor)
COc1ccc(NC(=O)C2CCCN2S(=O)(=O)c2cccc3cccnc23)c(OC)c1 (stereo not given)	TDP43 rescue 2.5µM
COc1ccc(-c2cc3nc(C)c(CCC(=O)Nc4cccc(C(F)(F)F)c4)c(C)n3n2)c(OC)c1	none (no result: aSyn rescue)
NNc1nc(-c2ccccc2Cl)c2cc(Br)ccc2n1	TDP43 rescue 16µM
COC(=O)c1scc(-c2ccc(C)cc2)c1S(=O)(=O)N1CCN(c2ccc(OC)cc2)CC1	FUS suppressor 22µM (no result: aSyn rescue)
O=C(NCC1CCCO1)c1cccc2c1C(=O)c1ccc(N3CCC(Cc4ccccc4)CC3)cc1S2(=O)=O (stereo not given)	FUS suppressor 10µM
CCCN(CC1CC1)c1c2c(nc3ncnn13)CCCC2	none (no result: aSyn rescue, Abeta rescue, TDP43 rescue)
CCCCNc1ncnc2c1cnn2-c1ccc(C)cc1C	TDP43 rescue 12.6µM
O=[N+]([O-])c1ccccc1CNc1ccc(F)c(Cl)c1	TDP43 rescue 18µM
COc1cccc(CNC(=O)c2cc(C3CC3)nc3c2cnn3C(C)C)c1	FUS suppressor inconclusive, TDP43 rescue 18µM
Cc1nc2scc(C)n2c(=O)c1S(=O)(=O)N1CCN(c2ccccc2)CC1	none
Cc1c(OCC(=O)C(C)(C)C)ccc2c(-c3ccccc3)cc(=O)oc12	Abeta rescue inconclusive, TDP43 rescue 25µM
Cc1cc(-c2ccc(C)c(S(=O)(=O)N(C)c3ccc(C)c(C)c3)c2)on1	none (no result: aSyn rescue)
CCOc1ccccc1NC(=O)CN1C(=O)COc2ccc(C)cc21	TDP43 rescue 11µM
Cc1ccc(SCC(=O)c2cc(C)c(O)c(C)c2)cc1	TDP43 rescue 18µM
